Inconclusive results are not listed. Active and inactive are the calls of the source. Unless noted, calls follow the shape of the dose curve; as a rule, active = well fitted curve in the direction sought with a large enough effect; inconclusive = small, poorly fitted or top-dose-only effect, or another doubt; inactive = no such curve, though single readings can be large; an effect the other way counts as inactive or inconclusive.
Assays:
[1] = molecular target: Luciferin 4-monooxygenase (Photinus pyralis) (UniProt P08659); test: Biochemical firefly luciferase enzyme assay for NPC (AID 624030); also: nearly all actives have a fitted effect of over 70% in size; also: potency is read from the fitted curve at half-maximal effect
Summary of the method: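 Counter-screen for direct inhibition of the luciferase enzyme by approved-drug library compounds, run at 10 nM enzyme in 50 mM Tris acetate (final). Luminescence was read within 5 min of enzyme-buffer addition and normalized to PTC124 versus DMSO (0%).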

[2] = S16 Schwann cell viability assay (CellTiter-Glo assay) (AID 624031); also: nearly all actives have a fitted effect of over 70% in size; also: potency is read from the fitted curve at half-maximal effect
Summary of the method: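 Untransfected S16 rat Schwann cells; compound 24 h, 37 °C/5% CO2; CellTiter-Glo ATP luminescence. % activity vs no-cell wells and DMSO controls (0%); concentration-effect curves classed by r2, response magnitude, activity.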

[3] = S16 Schwann cell PMP22 intronic element firefly luciferase assay (AID 624032); also: nearly all actives have a fitted effect of over 30% in size; also: potency is read from the fitted curve at half-maximal effect
Summary of the method: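 Rat S16 Schwann cells stably carrying a PMP22 intronic element-driven Fluc reporter were seeded overnight, then exposed to compounds for 24 h at 37 °C. Luminescence was normalized to PTC124 (positive control) and DMSO (0% activity).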

[4] = S16 Schwann cell PMP22 intronic element beta-lactamase assay (AID 624044; calls by dose curve;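 also: 0% = DMSO and -100% = potassium clavulanate positive control; nearly all actives have a fitted effect of over 15% in size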); details: S16 rat Schwann cells, PMP22 element beta-lactamase FRET, 24 h; ratio activity, negative = inhibition: at 38.3 µM (top of the series) unless noted
Summary of the method: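 Beta-lactamase reporter under a PMP22 intronic regulatory element in stable S16 rat Schwann cells; 24 h compound exposure. 460 nm blue signal normalized between DMSO (0%) and potassium clavulanate, with 535 nm FRET tracking viability; curves classed by r2 and response.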

Sequence of Luciferin 4-monooxygenase (Photinus pyralis) (P08659 whole entry, looked up): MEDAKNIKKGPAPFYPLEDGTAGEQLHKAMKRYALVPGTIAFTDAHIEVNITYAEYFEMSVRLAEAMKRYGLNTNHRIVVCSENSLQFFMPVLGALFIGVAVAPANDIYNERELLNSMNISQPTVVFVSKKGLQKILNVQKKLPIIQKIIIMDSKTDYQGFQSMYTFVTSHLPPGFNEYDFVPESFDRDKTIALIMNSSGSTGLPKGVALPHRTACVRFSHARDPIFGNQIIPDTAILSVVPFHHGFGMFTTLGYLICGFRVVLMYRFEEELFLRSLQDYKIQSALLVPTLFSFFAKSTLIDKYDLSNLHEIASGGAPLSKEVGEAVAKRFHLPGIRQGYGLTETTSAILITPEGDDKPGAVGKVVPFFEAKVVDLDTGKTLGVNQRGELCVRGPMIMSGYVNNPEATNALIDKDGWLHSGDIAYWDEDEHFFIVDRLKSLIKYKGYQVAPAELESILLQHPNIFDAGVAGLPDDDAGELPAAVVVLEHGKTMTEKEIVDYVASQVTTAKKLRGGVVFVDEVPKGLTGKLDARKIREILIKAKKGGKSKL

O=C(O)/C=C/C(=O)Nc1ccc(S(=O)(=O)Nc2nccs2)cc1
inactive: Potency [1] | Potency [2] | Potency [3] | ratio activity, negative = inhibition [4] 1.33%

CN(Cc1ccccc1)Cc1ccccc1
inactive: Potency [1] | Potency [2] | Potency [3] | ratio activity, negative = inhibition [4] 0.417%

CSCCC(N)C(=O)O (stereo not given)
inactive: Potency [1] | Potency [2] | Potency [3] | ratio activity, negative = inhibition [4] 5.55%

NC(N)=NCC1COc2ccccc2O1 (stereo not given)
inactive: Potency [1] | Potency [2] | Potency [3] | ratio activity, negative = inhibition [4] 2.65%

CC1(O)CCC(C(C)(C)O)CC1 (stereo not given)
inactive: Potency [1] | Potency [2] | Potency [3]

Cc1ccc(C(C)(C)c2ccc(C)cc2)cc1
inactive: Potency [1] | Potency [2] | Potency [3]

NC(=S)N=Nc1ccc(NN=C(N)N)cc1
active: Potency [1] 11.4 µM | Potency [2] 10.2 µM
inactive: Potency [3] | ratio activity, negative = inhibition [4] -3.68%

C[Se]CC[C@H](N)C(=O)O
inactive: Potency [1] | Potency [2] | Potency [3]

O=S(=O)(O)CCCS(=O)(=O)O
inactive: Potency [1] | Potency [2] | Potency [3]

O=C(O)[C@H]1C(=CCO)O[C@H]2CC(=O)N12
inactive: Potency [1] | Potency [2] | Potency [3]

CCCc1ccc(C(=O)O)cc1
inactive: Potency [1] | Potency [2] | Potency [3]

Cc1c(C)c2c(c(C)c1OC(=O)CCC(=O)O)CC[C@@](C)(CCC[C@H](C)CCC[C@H](C)CCCC(C)C)O2
inactive: Potency [1] | Potency [2] | Potency [3] | ratio activity, negative = inhibition [4] -15.1%

CC(CCc1ccc(O)cc1)NCC(O)c1ccc(O)cc1 (stereo not given)
active: Potency [3] 2.03 µM
inactive: Potency [1] | Potency [2] | ratio activity, negative = inhibition [4] -5.84%

C/C(=C\C(=O)OCCCCCCCCC(=O)O)C[C@@H]1OC[C@H](C[C@@H]2O[C@H]2[C@@H](C)[C@H](C)O)[C@@H](O)[C@H]1O
inactive: Potency [1] | Potency [2] | Potency [3] | ratio activity, negative = inhibition [4] 0.0634%
